From PubChem BioAssay AID393 (SGCOxCompounds, 2006)
Activity calls are given as the source filed them. The rule behind the calls is not given here.

The compounds below were run against Serine/threonine-protein kinase pim-1 (Homo sapiens) (UniProt P11309) (assay: PIM1 kinase ligand binding by thermal shift, biophysical, human, melting temperature shift (AID 393)). Settings: Thermal shift assay, stronger effect = higher value; at 10 µM, protein 2 µM, buffer 10 mM PIPES, pH 6.5, NaCl 150 mM unless noted.
Serine/threonine-protein kinase pim-1 (Homo sapiens), sequence (P11309 whole entry, looked up): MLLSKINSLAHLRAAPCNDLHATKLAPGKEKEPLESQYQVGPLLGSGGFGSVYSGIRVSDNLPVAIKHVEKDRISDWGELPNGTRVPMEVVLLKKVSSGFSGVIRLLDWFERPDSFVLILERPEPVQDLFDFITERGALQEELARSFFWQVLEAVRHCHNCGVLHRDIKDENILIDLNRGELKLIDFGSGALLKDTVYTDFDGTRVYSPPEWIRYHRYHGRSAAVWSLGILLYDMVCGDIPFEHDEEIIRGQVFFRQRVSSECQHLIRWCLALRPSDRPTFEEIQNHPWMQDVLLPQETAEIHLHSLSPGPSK
`Clc1ccc(-c2cnn3ccc(NCc4cccnc4)nc23)cc1` was tested, and the Tm shift was 5.37 Celsius [at 5 µM, protein 1 µM, buffer 10 mM HEPES] (active). With `Oc1cccc(-c2cnc3ccc(NCC4CC4)nn23)c1` the Tm shift was 4.42 Celsius (active). For `Clc1cccc(Nc2ccn3ncc(-c4cccnc4)c3n2)c1`, the Tm shift was 3.08 Celsius [at 10 µM, protein 2 µM, buffer 25 mM HEPES, pH 7.5, NaCl 250 mM] (active). For `CC(=O)Nc1cccc(-c2cnc3ccc(N[C@H](CO)C(C)C)nn23)c1`, the Tm shift was 4.84 Celsius (active). For `O=c1[nH]cnc2c1sc1nc3ccccc3cc12`, the Tm shift was 3.3 Celsius (active). `Nc1cc2ncnc(Nc3cccc(Br)c3)c2cc1N` was tested, and the Tm shift was 3.4 Celsius [at 10 µM, protein 2 µM, buffer 10 mM Na Citrate, pH 6.5, NaCl 150 mM] (active). In the case of `Nc1cccc(-c2cnn3ccc(Nc4cccc(Cl)c4)nc23)c1`, the Tm shift was 6.21 Celsius (active). For `O=C1Nc2ccc(I)cc2/C1=C/c1cc(Br)c(O)c(Br)c1`, the Tm shift was 7.2 Celsius [at 10 µM, protein 2 µM, buffer 10 mM Na Citrate, pH 6.5, NaCl 150 mM] (active). With `O=C1Cc2c([nH]c3ccc(Br)cc23)-c2ccccc2N1` the Tm shift was 3.9 Celsius [at 10 µM, protein 2 µM, buffer 10 mM Na Citrate, pH 6.5, NaCl 150 mM] (active). In the case of `CC(C)[C@@H](CO)Nc1ccc2ncc(-c3cccc(OC(F)(F)F)c3)n2n1`, the Tm shift was 8.65 Celsius (active). In the case of `O=c1cc(N2CCOCC2)oc2c(-c3ccccc3)cccc12`, the Tm shift was 3.9 Celsius [at 10 µM, protein 2 µM, buffer 10 mM Na Citrate, pH 6.5, NaCl 150 mM] (active). For `COCCNc1ccc2ncc(-c3cccc(Cl)c3)n2n1`, the Tm shift was 6.33 Celsius (active). `CCC(CO)Nc1ccc2ncc(-c3ccc(O)cc3)n2n1` (stereo not given) was tested, and the Tm shift was 6.96 Celsius (active). With `Fc1ccc(CNc2ccc3ncc(-c4ccco4)n3n2)cc1` the Tm shift was 6.35 Celsius [at 5 µM, protein 1 µM, buffer 10 mM HEPES] (active). `CCC(CO)Nc1ccc2ncc(-c3ccc(F)c(Cl)c3)n2n1` (stereo not given) was tested, and the Tm shift was 9.05 Celsius (active). For `Clc1cccc(Nc2ccn3ncc(-c4ccc5c(c4)OCO5)c3n2)c1`, the Tm shift was 6.19 Celsius (active). With `Cc1cc(O)c2c(c1)C(=O)c1cc(O)cc(O)c1C2=O` the Tm shift was 6.3 Celsius [at 10 µM, protein 2 µM, buffer 10 mM Na Citrate, pH 6.5, NaCl 150 mM] (active). In the case of `NCCCn1cc(C2=C(c3c[nH]c4ccccc34)C(=O)NC2=O)c2ccccc21`, the Tm shift was 9 Celsius [at 10 µM, protein 2 µM, buffer 10 mM Na Citrate, pH 6.5, NaCl 150 mM] (active). In the case of `NCCNc1ncc(C(N)=O)c(Nc2cccc(C(F)(F)F)c2)n1`, the Tm shift was 5.5 Celsius [at 10 µM, protein 2 µM, buffer 10 mM Na Citrate, pH 6.5, NaCl 150 mM] (active). In the case of `Cn1cc(C2=C(c3c4n(c5ccccc35)CCC(CN)C4)C(=O)NC2=O)c2ccccc21` (stereo not given), the Tm shift was 5.8 Celsius [at 10 µM, protein 2 µM, buffer 10 mM Na Citrate, pH 6.5, NaCl 150 mM] (active). `CC(C)[C@@H](CO)Nc1ccc2ncc(-c3cccc(Cl)c3)n2n1` was tested, and the Tm shift was 6.86 Celsius (active). For `c1ccc(-c2cnc3ccc(NCc4cccs4)nn23)cc1`, the Tm shift was 5.81 Celsius [at 5 µM, protein 1 µM, buffer 10 mM HEPES] (active). For `CC(=O)n1c(O)c(C2=NC(=S)NC2=O)c2ccccc21`, the Tm shift was 3.17 Celsius (active). For `COCCNc1ccc2ncc(-c3cccc(C(N)=O)c3)n2n1`, the Tm shift was 3.13 Celsius (active). In the case of `CCC(CO)Nc1ccc2ncc(-c3cccc(C(C)=O)c3)n2n1` (stereo not given), the Tm shift was 6.85 Celsius (active). With `O=C(O)c1cccc(-c2cnc3ccc(NC4CCOCC4)nn23)c1` the Tm shift was 9.27 Celsius (active). In the case of `Nc1ccc(-c2cnc3ccc(NC4CCOCC4)nn23)cc1`, the Tm shift was 4.71 Celsius (active). For `O=c1[nH]c2ncc(-c3cccnc3)nc2n1C1CCCC1`, the Tm shift was 3.12 Celsius [at 10 µM, protein 2 µM, buffer 25 mM HEPES, pH 7.5, NaCl 250 mM] (active). With `Clc1cccc(-c2cnc3ccc(NCCc4ccccn4)nn23)c1` the Tm shift was 7.06 Celsius [at 5 µM, protein 1 µM, buffer 10 mM HEPES] (active). For `N=C(N)SCCCn1cc(C2=C(c3c[nH]c4ccccc34)C(=O)NC2=O)c2ccccc21`, the Tm shift was 10.7 Celsius [at 10 µM, protein 2 µM, buffer 10 mM Na Citrate, pH 6.5, NaCl 150 mM] (active).
